Measurements reported in PubChem BioAssay AID1159580 (chemical genetic matrix, 2015).
The campaign covered roughly 5,500 compounds. About 2,000 (36%) were called active. Roughly 18% stayed inconclusive and do not appear here. Rule as the data show it: active = normalized growth mostly below about 0.91 (no sharp cut-off); inconclusive = no clear call, values can overlap the other calls; inactive = mostly above about 0.92. The list shows a part of the results.

Test: chemical genetic growth profiling, strain panel (AID 1159580);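 also: tested at 20 µM; growth read once vehicle control cultures reached saturation at 30 °C; 1 = growth at the plate median or of vehicle wells; lower values mean less growth of the strain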
Settings: S. cerevisiae deletion strains, growth OD

Measured: normalized growth

CC(C)(O)[C@@H]1CC[C@](C)([C@H]2[C@@H](O)C[C@@]3(C)C4C[C@H](O[C@@H]5O[C@H](CO)[C@@H](O)[C@H](O)[C@H]5O)C5C(C)(C)[C@@H](O[C@@H]6OC[C@@H](O)[C@H](O)[C@H]6O)CC[C@@]56C[C@@]46CC[C@]23C)O1 (stereo not given in full)
inactive: locus YAL021C, strain ccr4, active compounds read low 0.988 | locus YAL026C, strain drs2, active compounds read low 0.986 | locus YAL030W, strain snc1, active compounds read low 0.99 | locus YBL061C, strain skt5, active compounds read low 0.999 | locus YBR009C, strain hhf1, active compounds read low 1.01 | locus YBR023C, strain chs3, active compounds read low 0.998 | locus YBR171W, strain sec66, active compounds read low 0.989 | locus YBR231C, strain swc5, active compounds read low 1 | locus YBR279W, strain paf1, active compounds read low 0.991 | locus YCL011C, strain gbp2, active compounds read low 0.995 | locus YCL016C, strain dcc1, active compounds read low 1 | locus YCL061C, strain MRC1, active compounds read low 1 | locus YCL069W, strain vba3, active compounds read low 0.981 | locus YCR088W, strain abp1, active compounds read low 0.986 | locus YDL005C, strain med2, active compounds read low 0.977 | locus YDL040C, strain nat1, active compounds read low 0.985 | locus YDR001C, strain nth1, active compounds read low 0.991 | locus YDR069C, strain doa4, active compounds read low 0.975 | locus YDR137W, strain rgp1, active compounds read low 1.04 | locus YDR159W, strain sac3, active compounds read low 0.966 | locus YDR195W, strain ref2 0.931 | locus YDR297W, strain sur2, active compounds read low 1 | locus YDR334W, strain swr1, active compounds read low 0.959 | locus YDR335W, strain msn5, active compounds read low 0.986 | locus YDR392W, strain spt3, active compounds read low 0.997 | locus YEL003W, strain gim4, active compounds read low 0.991 | locus YEL037C, strain rad23, active compounds read low 0.974 | locus YEL061C, strain CIN8 (second series), active compounds read low 0.985 | locus YER015W, strain faa2, active compounds read low 0.998 | locus YER016W, strain bim1, active compounds read low 1 | locus YER111C, strain swi4, active compounds read low 0.979 | locus YER155C, strain BEM2 (second series), active compounds read low 1 | locus YFR010W, strain ubp6, active compounds read low 0.989 | locus YGL167C, strain pmr1, active compounds read low 0.979 | locus YGL173C, strain kem1, active compounds read low 0.99 | locus YGL227W, strain vid30, active compounds read low 0.999 | locus YGL240W, strain doc1, active compounds read low 1 | locus YGL253W, strain hxk2, active compounds read low 0.988 | locus YHR013C, strain ard1, active compounds read low 0.976 | locus YHR027C, strain rpn1, active compounds read low 0.998 | locus YHR030C, strain SLT2, active compounds read low 0.954 | locus YHR079C, strain IRE1, active compounds read low 0.96 | locus YHR142W, strain chs7, active compounds read low 0.978 | locus YJL092W, strain hpr5, active compounds read low 0.995 | locus YJL095W, strain BCK1 (second series), active compounds read low 0.981 | locus YJL095W, strain BCK1, active compounds read low 1.05 | locus YJL115W, strain asf1, active compounds read low 0.978 | locus YJL129C, strain trk1, active compounds read low 0.989 | locus YJL154C, strain vps35, active compounds read low 0.972 | locus YJL164C, strain tpk1, active compounds read low 1 | locus YJL166W, strain qcr8, active compounds read low 0.987 | locus YJL187C, strain SWE1, active compounds read low 0.993 | locus YJR066W, strain TOR1, active compounds read low 0.92 | locus YKL160W, strain elf1, active compounds read low 0.996 | locus YKR026C, strain gcn3, active compounds read low 0.992 | locus YKR091W, strain srl3, active compounds read low 0.993 | locus YLL001W, strain dnm1, active compounds read low 1 | locus YLL026W, active compounds read low 1 | locus YLL041C, strain sdh2, active compounds read low 0.98 | locus YLR027C, strain aat2, active compounds read low 1.02 | locus YLR113W, strain HOG1, active compounds read low 1.1 | locus YLR221C, strain rsa3, active compounds read low 1 | locus YLR258W, strain gsy2, active compounds read low 0.979 | locus YLR262C, strain YPT6 (second series), active compounds read low 0.998 | locus YLR320W, strain mms22, active compounds read low 0.996 | locus YLR342W, strain FKS1, active compounds read low 1 | locus YLR357W, strain rsc2, active compounds read low 0.967 | locus YLR370C, strain arc18, active compounds read low 0.986 | locus YLR384C, strain iki3, active compounds read low 1 | locus YML120C, strain ndi1, active compounds read low 0.98 | locus YMR058W, strain fet3, active compounds read low 0.994 | locus YMR125W, strain sto1, active compounds read low 0.984 | locus YMR129W, active compounds read low 0.995 | locus YMR205C, strain PFK2, active compounds read low 0.976 | locus YMR231W, strain pep5, active compounds read low 0.991 | locus YNL071W, strain lat1, active compounds read low 0.972 | locus YNL183C, strain NPR1, active compounds read low 0.985 | locus YNL209W, strain ssb2, active compounds read low 0.987 | locus YNL248C, strain rpa49, active compounds read low 0.981 | locus YNL322C, strain KRE1 (second series), active compounds read low 0.989 | locus YNR049C, strain mso1, active compounds read low 0.994 | locus YOR001W, strain rrp6, active compounds read low 0.972 | locus YOR070C, strain gyp1, active compounds read low 1 | locus YOR080W, strain dia2, active compounds read low 0.987 | locus YOR083W, strain WHI5, active compounds read low 1 | locus YOR106W, strain vam3, active compounds read low 0.99 | locus YOR231W, strain MKK1, active compounds read low 0.95 | locus YOR265W, strain rbl2, active compounds read low 0.993 | locus YOR270C, strain vph1, active compounds read low 0.793 | locus YOR290C, strain snf2, active compounds read low 1.01 | locus YPL051W, strain arl3, active compounds read low 1.01 | locus YPL078C, strain atp4, active compounds read low 0.975 | locus YPL106C, strain sse1, active compounds read low 0.975 | locus YPL240C, strain hsp82, active compounds read low 0.989 | locus YPL256C, strain CLN2, active compounds read low 0.974
